MARV entry inh: inhibitors of Marburg virus binding or cell entry | hit rate 1.8% among 300,000 | Marburg virus pseudotyped entry inhibition, cell reporter | AID 540276 | Potency, µM (top dose mostly 37.8 µM), actives largely listed as inhibitors; calls by dose curve; tested in HEK293 cells
FMDV antiviral: blocks foot and mouth disease virus. FMDV antiviral cell-based qHTS. hit rate 1.2% among 410,000. AID 1159524. Potency, µM (doses to about 57.9 µM), actives largely listed as inhibitors; calls by dose curve; tested in HEK293T cells; also: read-out not given here; nearly all actives have a fitted effect of over 45% in size
HCV inhibitor: inhibitors of hepatitis C virus infection; Huh7.5.1 HCVcc-Cre infection, luciferase reporter, 44 h; Potency, µM (highest dose often 41.8 µM), actives largely listed as inhibitors; hit rate 3.4% among 340,000; active = well fitted inhibition curve with a large enough effect; inconclusive = small, poorly fitted or top-dose-only effect, or another doubt; inactive = no such curve, though single readings can be large or run the other way
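1,000 cells/well; 4 h culture; + compound; + HCVcc-Cre (~0.5 moi); 44 h; luciferase substrate, RT 15 min; read 15 sec.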
LASV entry inh: blocks Lassa virus binding to or entry into cells. Lassa virus pseudotype entry inhibition, cell reporter. Potency, µM (series often up to 37.9 µM), actives largely listed as inhibitors. hit rate 1.2% among 300,000; calls by dose curve; tested in HEK293 cells; also: nearly all actives have a fitted effect of over 50% in size
CHX counter: counter-screen for Shiga toxin inhibitors: cycloheximide protein synthesis inhibition; hit rate 12% among 300,000; cell reporter, cycloheximide protein synthesis inhibition counterscreen; max response, %; in the data active = max response mostly above about 13%, no sharp cut-off; inactive = mostly below about 14%; also: read at 38.3 µM for the half of the compounds with a filed dose
Shiga inhibitor: Shiga toxin inhibition; Vero cells, Shiga toxin protein synthesis inhibition reporter; inhibition, % at 38.7 µM; hit rate 9.2% among 290,000; in the data active = inhibition mostly above about 28%, no sharp cut-off; inactive = mostly below about 43%
Large screens that a line does not name were inactive. Only some compounds are listed: those with a hit (about 13% of all), similar ones and a draw of the others.

CC(C)(C)c1ccc(-c2noc(-c3ccno3)n2)cc1	MARV entry inh inconclusive, LASV entry inh inconclusive, CHX counter 51, Shiga inhibitor 82
COc1ccc(N(Cc2ccccc2)C(=O)CSc2nnc(Cn3nnc4ccccc43)o2)cc1	MARV entry inh inconclusive, FMDV antiviral inconclusive, HCV inhibitor 14.1µM, LASV entry inh inconclusive
O=[N+]([O-])c1cccc(-c2c(-c3ccccc3)ncc3cc(F)ccc23)c1	HCV inhibitor inconclusive (no result: MARV entry inh, LASV entry inh, CHX counter, Shiga inhibitor)
COc1ccc(S(=O)(=O)CC(=O)c2cc(C)c(O)c(C)c2)cc1	none (no result: MARV entry inh, LASV entry inh)
CCOC(=O)C1CCCN(S(=O)(=O)c2cc(C(=O)OC)n(C)c2)C1 (configuration not stated)	FMDV antiviral inconclusive, HCV inhibitor 6.31µM (no result: MARV entry inh, LASV entry inh)
COc1cccc(N(CC(=O)Nc2ccccc2C(=O)N2CCCC2)S(C)(=O)=O)c1	LASV entry inh inconclusive
COc1cccc(NC(=O)C2C3C=CC4(O3)C2C(=O)N(CCN2CCCCC2)C4C(=O)NC2CCCCC2C)c1 (configuration not stated)	none (no result: LASV entry inh)
NC(CO)c1csc(NC(=O)Nc2ccccc2Cc2ccccc2)n1 (configuration not stated)	none (no result: MARV entry inh, HCV inhibitor, LASV entry inh, CHX counter, Shiga inhibitor)
O=NN(CC(=O)NN=CC=Cc1ccccc1)CC(=O)NN=CC=Cc1ccccc1	none (no result: MARV entry inh, HCV inhibitor, LASV entry inh, CHX counter, Shiga inhibitor)
c1ccc(-c2noc(-c3ccncc3)n2)nc1	MARV entry inh inconclusive, CHX counter 34.1 (no result: FMDV antiviral)
COc1cc(OC)cc(C(=O)NC(=S)NNC(=O)[C@H]2C[C@@H]2c2ccccc2)c1	LASV entry inh 3.2µM
CCC(=O)Oc1ccc(-c2nc(-c3cccnc3)no2)cc1	MARV entry inh inconclusive, LASV entry inh inconclusive, CHX counter 22, Shiga inhibitor 32
O=C1OC(Nc2ccc3ncccc3c2)c2ccccc21 (configuration not stated)	CHX counter 27, Shiga inhibitor 54 (no result: FMDV antiviral)
CCOC(=O)c1csc(N/N=C2\CCCc3ccccc32)n1	HCV inhibitor inconclusive, CHX counter 11.6, Shiga inhibitor 33.2 (no result: MARV entry inh, LASV entry inh)
CCCCCN1C(C(=O)c2ccccc2)=C(OC(=O)CC)c2ccccc2S1(=O)=O	MARV entry inh inconclusive, LASV entry inh inconclusive (no result: HCV inhibitor, CHX counter, Shiga inhibitor)
O=C(NNC(=O)C12CC3CC(CC(C3)C1)C2)[C@@H]1C[C@H]1c1ccccc1	LASV entry inh inconclusive, CHX counter 26, Shiga inhibitor 46
Nc1nonc1-c1noc(-c2ccccc2)n1	MARV entry inh inconclusive, CHX counter 42, Shiga inhibitor 57
COc1ccc(-c2ncc3ccccn23)cc1	CHX counter 41.4, Shiga inhibitor 145.2
CSc1ccc(/C=N/Nc2nc(C)cc(=O)[nH]2)cc1	none
c1ccc(-c2noc(-c3cccnc3)n2)nc1	CHX counter 41.9, Shiga inhibitor 79.8
c1ccc(-c2nc3n(c2-c2ccc4c(c2)OCO4)CCC3)nc1	LASV entry inh 9.96µM (no result: MARV entry inh, FMDV antiviral, HCV inhibitor, CHX counter, Shiga inhibitor)
COc1ccc(NC(=O)C2CCCN(S(=O)(=O)c3ccc(C)cc3)C2)cc1OC (configuration not stated)	MARV entry inh inconclusive, FMDV antiviral 22.4µM
CN(Cc1ccccc1)c1ccc(-c2nc(-c3ccco3)no2)cc1[N+](=O)[O-]	none (no result: HCV inhibitor, CHX counter, Shiga inhibitor)
COC1(OC)C(/C=C/c2ccc(Cl)cc2)C(C#N)(C#N)C1(OC)OC (configuration not stated)	MARV entry inh inconclusive, FMDV antiviral inconclusive, HCV inhibitor inconclusive, LASV entry inh inconclusive, CHX counter 19.3, Shiga inhibitor 40.6
c1cncc(-c2noc(-c3ccco3)n2)c1	CHX counter 56, Shiga inhibitor 87
COC(=O)c1ccc(COc2ccc(/C=N/Nc3cccc(C(=O)O)c3)cc2)cc1	CHX counter 84, Shiga inhibitor 109 (no result: MARV entry inh, LASV entry inh)
COc1cc(NC(=O)Nc2cc(C)on2)cc(OC)c1OC	none
COc1ccc2c(c1)CCC/C2=N\Nc1nc(C(=O)NN)cs1	CHX counter 46.1, Shiga inhibitor 75.8
CC(=O)Nc1sc(-c2ccc(Cl)cc2)nc1-c1ccccc1	HCV inhibitor inconclusive
COc1ccc(SCC(=O)c2cc(C)c(OC(=S)N(C)C)c(C)c2)cc1	HCV inhibitor inconclusive, LASV entry inh inconclusive, CHX counter 48.0
CCC(c1ccccc1)c1nc(-c2cccnc2)no1 (configuration not stated)	LASV entry inh inconclusive
COC(=O)c1ccc(COc2ccc(/C=N/Nc3nc(C)cc(=O)[nH]3)cc2)cc1	Shiga inhibitor 45 (no result: MARV entry inh, LASV entry inh)
O=C(O)c1cc(N/N=C/C=C/c2ccccc2)ccc1Cl	MARV entry inh inconclusive, CHX counter 40, Shiga inhibitor 172
Cc1cccc(NC(=O)C2CC2c2ccccc2)c1C (configuration not stated)	none (no result: MARV entry inh, LASV entry inh, Shiga inhibitor)
CCOc1nc(-c2ccccc2)ccc1-c1noc(-c2cccnc2)n1	none (no result: CHX counter, Shiga inhibitor)
Cc1cc(NC(=O)CCOc2ccc(F)cc2)no1	MARV entry inh inconclusive, HCV inhibitor inconclusive, LASV entry inh inconclusive
CC(C)(C)c1ccc(C(=O)Nc2ccccc2Cl)cc1	Shiga inhibitor 49.8 (no result: MARV entry inh, LASV entry inh)
COc1cccc(-c2ncc3ccccn23)c1	MARV entry inh inconclusive, HCV inhibitor inconclusive, CHX counter 36.3, Shiga inhibitor 71.2
CC(=O)N1C[C@H]2CON(C)[C@H]2C[C@H]1c1cccc(N2CCOCC2)c1	none (no result: MARV entry inh, HCV inhibitor, LASV entry inh, CHX counter, Shiga inhibitor)
CCOC(=O)c1csc(N/N=C2\CCc3ccccc32)n1	HCV inhibitor inconclusive, CHX counter 31.1, Shiga inhibitor 38.2
Cc1ccc(CNc2ccc(-c3nc(-c4cccnc4)no3)cc2[N+](=O)[O-])cc1	none (no result: HCV inhibitor, CHX counter, Shiga inhibitor)
Nc1ccc(-c2ncc(-c3ccccc3)o2)cc1	MARV entry inh inconclusive, FMDV antiviral inconclusive, HCV inhibitor inconclusive, LASV entry inh inconclusive
O[C@H]1C[C@H](c2ccccc2)N(CC2CCCCC2)C[C@H]1n1cc(-c2ccc(F)cc2)nn1	none (no result: MARV entry inh, FMDV antiviral, HCV inhibitor, CHX counter, Shiga inhibitor)
CCOC(=O)[C@H]1[C@H]2COc3ccc(Cl)cc3[C@@H]2N2C(=O)CN(Cc3ccco3)C(=O)[C@@]12C	none (no result: MARV entry inh, LASV entry inh, CHX counter, Shiga inhibitor)
O=C(O)c1cc(N/N=C/c2ccc(OCc3ccccc3)cc2)ccc1Cl	MARV entry inh inconclusive, CHX counter 72, Shiga inhibitor 149
Brc1ccc2[nH]cc(/C=N/N3CCCCC3)c2c1	HCV inhibitor inconclusive
Cc1cc(NC(=O)Nc2cc(Cl)ccc2C)no1	HCV inhibitor inconclusive, CHX counter 12 (no result: MARV entry inh, LASV entry inh)
O=C(c1cccnc1)N(Cc1ccccc1)c1ccccc1	LASV entry inh inconclusive
Clc1ccccc1/C=C/c1nc(-c2ccccn2)no1	MARV entry inh inconclusive, FMDV antiviral 3.98µM, LASV entry inh inconclusive
CCCc1noc(-c2ccc(-c3ccccc3)cc2)n1	MARV entry inh inconclusive, CHX counter 66, Shiga inhibitor 146
c1ccc(-c2nccc(-c3ccc4c(c3)OCO4)n2)cc1	HCV inhibitor inconclusive, CHX counter 54.7, Shiga inhibitor 70.2
CC(=O)Nc1sc(N/N=C/c2ccccc2)nc1-c1ccc(C)cc1	HCV inhibitor inconclusive, CHX counter 18.4
c1ccc(CCc2ccccc2-c2nc(-c3ccccn3)no2)cc1	HCV inhibitor inconclusive
CCCc1noc(-c2cccc([N+](=O)[O-])c2)n1	none
